# Experimental data taken from publication PMC11062922 (Nature Chemical Biology, 2023).
# Read-outs that look alike come from different tables or passages of the source.
# Tests used:
# AAK1 = tested on: AAK1; parameters: species or system human, MV4-11 + K-562 + COLO205 + SK-N-BE2 + OVCAR-8; details: read-out: apparent Kd, n = 1
# CLK1 = tested on: CLK1; parameters: species or system human, MV4-11 + K-562 + COLO205 + SK-N-BE2 + OVCAR-8; details: read-out: apparent Kd, compound concentrations: 100 nM and 1000 nM (sheet 'Samples'), n = 1
# CLK4 = tested on: CLK4; parameters: species or system human, MV4-11 + K-562 + COLO205 + SK-N-BE2 + OVCAR-8; details: read-out: apparent Kd, compound concentrations: 100 nM and 1000 nM (sheet 'Samples'), n = 1
# CSNK2A1;CSNK2A3 = tested on: CSNK2A1;CSNK2A3; parameters: species or system human, MV4-11 + K-562 + COLO205 + SK-N-BE2 + OVCAR-8; details: read-out: apparent Kd, compound concentrations: 100 nM and 1000 nM (sheet 'Samples'), n = 1
# CSNK2A2 = tested on: CSNK2A2; parameters: species or system human, MV4-11 + K-562 + COLO205 + SK-N-BE2 + OVCAR-8; details: read-out: apparent Kd, compound concentrations: 100 nM and 1000 nM (sheet 'Samples'), n = 1
# Q6ZSR9 = Q6ZSR9 (human, UniProt Q6ZSR9); parameters: species or system MV4-11 + K-562 + COLO205 + SK-N-BE2 + OVCAR-8; details: read-out: apparent Kd, compound concentrations: 100 nM and 1000 nM (sheet 'Samples'), n = 1
# ABL1 = tested on: ABL1; parameters: species or system human, MV4-11 + K-562 + COLO205 + SK-N-BE2 + OVCAR-8; details: read-out: apparent Kd; compound concentrations: 100 nM and 1000 nM (sheet 'Samples'), CATDS: 0.106160515103876; n = 1
# ABL2 = tested on: ABL2; parameters: species or system human, MV4-11 + K-562 + COLO205 + SK-N-BE2 + OVCAR-8; details: read-out: apparent Kd; compound concentrations: 100 nM and 1000 nM (sheet 'Samples'), CATDS: 3.7512936282147198E-2; n = 1
# BCR = tested on: BCR; parameters: species or system human, MV4-11 + K-562 + COLO205 + SK-N-BE2 + OVCAR-8; details: read-out: apparent Kd; compound concentrations: 100 nM and 1000 nM (sheet 'Samples'), CATDS: 2.8038265853645699E-2; n = 1
# FYN = tested on: FYN; parameters: species or system human, MV4-11 + K-562 + COLO205 + SK-N-BE2 + OVCAR-8; details: read-out: apparent Kd; compound concentrations: 100 nM and 1000 nM (sheet 'Samples'), CATDS: 5.8978422577379903E-2; n = 1
# HCK = tested on: HCK; parameters: species or system human, MV4-11 + K-562 + COLO205 + SK-N-BE2 + OVCAR-8; details: read-out: apparent Kd; compound concentrations: 100 nM and 1000 nM (sheet 'Samples'), CATDS: 9.4879616105776998E-2; n = 1
# LCK = tested on: LCK; parameters: species or system human, MV4-11 + K-562 + COLO205 + SK-N-BE2 + OVCAR-8; details: read-out: apparent Kd; compound concentrations: 100 nM and 1000 nM (sheet 'Samples'), CATDS: 2.9875488877577801E-2; n = 1
# PTK6 = tested on: PTK6; parameters: species or system human, MV4-11 + K-562 + COLO205 + SK-N-BE2 + OVCAR-8; details: read-out: apparent Kd; compound concentrations: 100 nM and 1000 nM (sheet 'Samples'), CATDS: 5.6771173878132498E-2; n = 1
# RIPK2 = tested on: RIPK2; parameters: species or system human, MV4-11 + K-562 + COLO205 + SK-N-BE2 + OVCAR-8; details: read-out: apparent Kd, compound concentrations: 100 nM and 1000 nM (sheet 'Samples'), n = 1
# RIPK3 = tested on: RIPK3; parameters: species or system human, MV4-11 + K-562 + COLO205 + SK-N-BE2 + OVCAR-8; details: read-out: apparent Kd; compound concentrations: 100 nM and 1000 nM (sheet 'Samples'), CATDS: 2.6794845522232699E-2; n = 1
# YES1 = tested on: YES1; parameters: species or system human, MV4-11 + K-562 + COLO205 + SK-N-BE2 + OVCAR-8; details: read-out: apparent Kd; compound concentrations: 100 nM and 1000 nM (sheet 'Samples'), CATDS: 0.102310323687496; n = 1
# GAK = tested on: GAK; parameters: species or system human, MV4-11 + K-562 + COLO205 + SK-N-BE2 + OVCAR-8; details: read-out: apparent Kd; compound concentrations:100 nM and 1000 nM (sheet 'Samples'); n = 1
# Chain of Q6ZSR9 (Q6ZSR9 whole entry, looked up): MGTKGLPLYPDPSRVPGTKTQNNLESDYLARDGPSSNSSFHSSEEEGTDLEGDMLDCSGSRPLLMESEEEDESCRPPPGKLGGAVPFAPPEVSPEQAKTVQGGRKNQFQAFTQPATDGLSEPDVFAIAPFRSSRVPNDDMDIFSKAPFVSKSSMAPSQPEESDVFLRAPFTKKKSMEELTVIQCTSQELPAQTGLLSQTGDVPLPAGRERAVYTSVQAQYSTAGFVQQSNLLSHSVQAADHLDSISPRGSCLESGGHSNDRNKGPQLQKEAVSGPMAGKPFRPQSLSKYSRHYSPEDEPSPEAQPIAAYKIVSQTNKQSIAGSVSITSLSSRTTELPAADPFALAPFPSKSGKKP
smiles,measurement,setting,value
O=C1N=C(NCc2ccccc2Cl)S/C1=C\c1ccc2ncccc2c1 [RO4506917-000],potency estimated from few doses,"AAK1; compound concentrations: 100 nM and 1000 nM (sheet 'Samples'), CATDS: 0.11408276718016799",696 nM
same,potency estimated from few doses,CLK1; CATDS: 0.13615422717459799,443 nM
same,potency estimated from few doses,CLK4; CATDS: 0.16237253930463899,307 nM
same,potency estimated from few doses,CSNK2A1;CSNK2A3; CATDS: 0.21358904197946299,190 nM
same,potency estimated from few doses,CSNK2A2; CATDS: 0.17001055355195799,281 nM
same,potency estimated from few doses,Q6ZSR9; CATDS: 9.7347252089560202E-2,1190 nM
CNC1=NC(=O)/C(=C/c2ccc3ncccc3c2)S1 [RO4595949-000],potency estimated from few doses,"AAK1; compound concentrations: 100 nM and 1000 nM (sheet 'Samples'), CATDS: 6.4601129134093493E-2",737 nM
same,potency estimated from few doses,CLK1; CATDS: 0.21110804330204799,68.5 nM
same,potency estimated from few doses,CLK4; CATDS: 7.8220573800827503E-2,429 nM
same,potency estimated from few doses,CSNK2A1;CSNK2A3; CATDS: 0.13596728585800399,136 nM
same,potency estimated from few doses,CSNK2A2; CATDS: 0.13149975380310699,144 nM
same,potency estimated from few doses,Q6ZSR9; CATDS: 0.14278895493122401,125 nM
Cl.Cl.Cl.c1ccc(Oc2ccc(Nc3ccnc4cc(-c5ccc(CN6CCNCC6)o5)ccc34)cc2)nc1.c1ccc(Oc2ccc(Nc3ccnc4cc(-c5ccc(CN6CCNCC6)o5)ccc34)cc2)nc1 [GW567142A],potency estimated from few doses,ABL1,36.7 nM
same,potency estimated from few doses,ABL2,226 nM
same,potency estimated from few doses,BCR,446 nM
same,potency estimated from few doses,FYN,93.1 nM
same,potency estimated from few doses,HCK,43.2 nM
same,potency estimated from few doses,LCK,381 nM
same,potency estimated from few doses,PTK6,99.7 nM
same,potency estimated from few doses,RIPK2; CATDS: 5.5547059533083698E-2,104 nM
same,potency estimated from few doses,RIPK3,500 nM
same,potency estimated from few doses,YES1,38.7 nM
Nc1nc(-c2cccnc2)c(-c2ccnc3ccccc23)s1 [GW684083X],potency estimated from few doses,AAK1; compound concentrations:100 nM and 1000 nM (sheet 'Samples'),1960 nM
same,potency estimated from few doses,GAK,1430 nM
O=C1N=C(NCCc2ccccn2)S/C1=C\c1ccc2ncccc2c1 [RO4508346-000],potency estimated from few doses,"AAK1; compound concentrations: 100 nM and 1000 nM (sheet 'Samples'), CATDS: 8.8556384492670503E-2",711 nM
same,potency estimated from few doses,CLK1; CATDS: 0.10354679729128299,485 nM
same,potency estimated from few doses,CLK4; CATDS: 0.116533275678242,377 nM
same,potency estimated from few doses,CSNK2A1;CSNK2A3; CATDS: 0.14119727464160201,262 nM
same,potency estimated from few doses,CSNK2A2; CATDS: 0.15250276369697799,229 nM
same,potency estimated from few doses,Q6ZSR9; CATDS: 9.3045263541922094E-2,625 nM
same,potency estimated from few doses,RIPK2; CATDS: 9.0933210372185796E-2,663 nM
